# C diff growth = inhibitors of Clostridium difficile growth. Clostridium difficile clinical isolate growth, OD600, 24 h; hits give low values. growth activity, negative = inhibition, % at 16 µg/mL (by protocol). actives 0.25% (n = 86,000). AID 1259249;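 active = mean growth activity at or below -80% and every replicate also at or below -80%; inconclusive = mean at or below -80% but some replicate above -80%; inactive = mean growth activity above -80%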;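 note: 0% = DMSO wells and -100% = levofloxacin 16 µg/mL wells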
# Pf Dd2 inh = blocks growth of Plasmodium falciparum Dd2 parasites; P. falciparum Dd2 growth, SYBR Green, 72 h; hits give low values; activity change, % at 10 µM; actives 2.3% (n = 94,000); AID 1159554; in the data active = activity change below about -80%; inconclusive = no clear call, values can overlap the other calls
# The depositor's hits bear a star; ? = inconclusive; · = no result given. Shown are actives, neighbours in structure and some others; about 2.3% of the full set was active somewhere.
SMILES,C diff growth,Pf Dd2 inh
C[C@@H]1CCCCO[C@@H](CN(C)C(=O)Nc2ccc(C(F)(F)F)cc2)[C@@H](C)CN([C@H](C)CO)C(=O)c2cc(NC(=O)CCCCCC(=O)Nc3ccccc3N)ccc2O1,7.1,-34.5
CN1CCN(C(=O)C[C@H]2C=C[C@@H](NC(=O)Cc3ccccn3)[C@@H](CO)O2)CC1,·,18.8
C[C@H](CO)N1C[C@H](C)[C@@H](CN(C)Cc2ccc(C(=O)O)cc2)Oc2ncc(C3=CCCCC3)cc2C1=O,-6.2,-16.4
COc1ccc(S(=O)(=O)N[C@H]2C=C[C@@H](CC(=O)N3CCN(c4ccccc4)CC3)O[C@@H]2CO)cc1,-6.9,-0.4
COc1ccc2c3c(n(C)c2c1)[C@@H](CO)N(C(=O)C1CC1)CC31CCN(C(=O)CN(C)C)CC1,-4.0,-84.3*
CNC[C@@H]1OCCCC[C@H](C)Oc2ccc(NC(=O)NC3CCCCC3)cc2C(=O)N([C@H](C)CO)C[C@@H]1C,-3.1,10.4
C[C@H]1CCCCO[C@H](CN(C)CC2CCCCC2)[C@@H](C)CN([C@@H](C)CO)C(=O)c2cc(NC(=O)Nc3cccc4ccccc34)ccc2O1,-3.2,-85.4*
N#Cc1ccc(-c2ccc3c(c2)[C@@H]2[C@@H](CCN2C(=O)C2CCC2)[C@@H](CO)N3)cc1,-10.3,-84.2*
CC(=O)N(C)C[C@H]1Oc2cc(C#Cc3ccncc3)ccc2S(=O)(=O)N([C@H](C)CO)C[C@@H]1C,12.6,-16.7
COc1cccc(S(=O)(=O)N2CC[C@@H]3[C@@H](CO)Nc4ccc(-c5ccc(C#N)cc5)cc4[C@@H]32)c1,-1.9,10.7
C[C@@H]1CCCCO[C@H](CN(C)C(=O)Nc2ccc(C(F)(F)F)cc2)[C@H](C)CN([C@@H](C)CO)C(=O)c2cc(NC(=O)Nc3ccc4c(c3)OCO4)ccc2O1,-0.3,-66.6
CC(C)NC(=O)N1CCCCN2[C@H](CO)[C@@H](c3ccc(C#Cc4ccccc4)cc3)[C@@H]2C1,31.6,8.5
CCCN(C)C[C@H]1OCCCC[C@@H](C)Oc2ccc(NC(=O)c3ccccc3)cc2C(=O)N([C@@H](C)CO)C[C@H]1C,-1.0,-91.4*
COc1ccc(NC(=O)Nc2ccc3c(c2)C(=O)N([C@@H](C)CO)C[C@H](C)[C@H](CN(C)S(=O)(=O)c2ccc(Cl)cc2)OCCCC[C@@H](C)O3)cc1,7.7,-86.5*
Cc1ccc(S(=O)(=O)NC[C@@H]2CC[C@@H]3[C@@H](CN3Cc3cc(-c4ccccc4)on3)O2)cc1,-6.9,10.6
Cc1cccc(-c2ccc([C@@H]3[C@@H](CO)N4C(=O)CN(C(=O)Cc5ccccn5)C[C@@H]34)cc2)c1,-2.2,-7.4
C[C@@H]1CN([C@H](C)CO)C(=O)c2cc(C#Cc3ccccc3)cnc2O[C@H]1CN(C)C(=O)c1ccccc1F,40.1,-59.9
C[C@@H]1CCCCO[C@@H](CN(C)Cc2ccc(C(=O)O)cc2)[C@H](C)CN([C@H](C)CO)C(=O)c2cc(NC(=O)CCCN(C)C)ccc2O1,4.9,10.8
COc1ccc2c3c(n(C)c2c1)[C@@H](CO)N(C(=O)Nc1cccc(F)c1)CC31CN(Cc2nccs2)C1,-9.5,-85.3*
O=C(C[C@H]1CC[C@H]2[C@@H](COC[C@@H](O)CN2C(=O)Nc2ccc(Cl)c(Cl)c2)O1)NCc1ccc(Cl)cc1,-68.5,1.5
C[C@@H]1CN([C@@H](C)CO)C(=O)c2c(c3ccccc3n2C)-c2ccccc2CO[C@@H]1CN(C)Cc1cccc(F)c1,24.4,-86.4*
C[C@H](CO)N1C[C@H](C)[C@@H](CN(C)C(=O)Nc2ccc(F)cc2)Oc2c(NC(=O)CCCCCC(=O)Nc3ccccc3N)cccc2C1=O,-5.8,-63.0
CO[C@H](CN(C)C(=O)Nc1ccc(F)cc1)[C@@H](C)CN(Cc1ccccc1Cl)[C@@H](C)CO,·,-17.8
CO[C@@H]1CN(C)C(=O)c2ccc(NC(=O)c3cccc(F)c3)cc2OC[C@H](C)N(CC2CC2)C[C@@H]1C,0.3,-23.3
C[C@@H]1CCCCO[C@H](CN(C)C(=O)Nc2ccc(F)cc2)[C@@H](C)CN([C@@H](C)CO)C(=O)c2cc(NS(=O)(=O)c3ccccc3)ccc2O1,-11.3,-75.8
SMILES,C diff growth,Pf Dd2 inh
N#C[C@H]1[C@@H](c2ccc(C#CC3CC3)cc2)[C@H](CO)N1S(=O)(=O)c1ccccc1,4.5,-84.6*
CCC(=O)N1CC2(CCN(C(=O)Nc3ccc(F)cc3)CC2)c2c([nH]c3cc(OC)ccc23)[C@@H]1CO,-4.3,-59.5
O=C(C[C@H]1C=C[C@H](NC(=O)C2CCC2)[C@@H](CO)O1)NC1CCC1,3.8,-36.9
CO[C@@H]1CN(C)C(=O)c2ccc(NS(C)(=O)=O)cc2OC[C@H](C)N(C(=O)C2CCCC2)C[C@H]1C,-10.5,-62.9
C[C@H]1CN([C@@H](C)CO)C(=O)c2c(c3ccccc3n2C)-c2ccccc2CO[C@@H]1CN(C)Cc1cccc(O)c1,-0.1,-88.5*
O=C(Nc1ccc(Cl)cc1)N[C@@H]1CC[C@H](CCNC(=O)c2cc(Cl)cc(Cl)c2)O[C@@H]1CO,28.0,4.1
CO[C@@H]1CN(C)C(=O)c2ccc(NC(=O)c3ccccc3)cc2OC[C@H](C)NC[C@@H]1C,·,24.7
Cc1ccc(S(=O)(=O)N(C)C[C@@H]2OCCCC[C@@H](C)Oc3ccc(NC(=O)Nc4cccc5ccccc45)cc3C(=O)N([C@@H](C)CO)C[C@@H]2C)cc1,5.3,-82.1*
C[C@@H]1CN([C@H](C)CO)C(=O)Cc2cc(NS(=O)(=O)c3ccc(F)cc3)ccc2O[C@@H]1CN(C)Cc1ccc(C(=O)Nc2ccccc2N)cc1,5.2,-77.7
CCC(=O)N1CC2(C1)CN(Cc1cccc(Cl)c1)[C@@H](CO)c1c2c2ccc(OC)cc2n1C,11.6,-49.5
COc1ccc(S(=O)(=O)N(C)C[C@H]2OCc3ccccc3-c3c(n(C)c4ccccc34)C(=O)N([C@H](C)CO)C[C@H]2C)cc1,·,-72.2
COc1ccc(-c2ccccc2[C@H]2[C@@H](C#N)N(C(=O)C3CCCC3)[C@@H]2CO)cc1,-2.0,-97.6*
C[C@@H]1CCCCO[C@@H](CN(C)Cc2ccc3c(c2)OCO3)[C@H](C)CN([C@@H](C)CO)C(=O)c2cc(NC(=O)Nc3ccc(C(F)(F)F)cc3)ccc2O1,-69.5,-59.7
C[C@H](CO)N1C[C@H](C)[C@@H](CN(C)Cc2ccc(Oc3ccccc3)cc2)Oc2c(NS(=O)(=O)c3ccccc3)cccc2C1=O,-9.3,-17.7
C[C@@H]1CN([C@@H](C)CO)C(=O)c2cc(NC(=O)CCCCCC(=O)Nc3ccccc3N)ccc2O[C@@H](C)CCCCO[C@@H]1CN(C)C(=O)Nc1ccc(C(F)(F)F)cc1,13.8,-82.3*
C[C@@H]1CCCCO[C@H](CN(C)C(=O)C2CCCCC2)[C@H](C)CN([C@@H](C)CO)C(=O)c2cc(NC(=O)Nc3ccccc3)ccc2O1,1.7,-52.8
COc1cccc(S(=O)(=O)Nc2ccc3c(c2)[C@@H]2C[C@@H](CC(=O)N4CCCCC4)O[C@@H](CO)[C@@H]2O3)c1,·,-35.9
C[C@@H]1CN([C@@H](C)CO)C(=O)c2c(c3ccccc3n2C)-c2ccccc2CO[C@@H]1CN(C)S(=O)(=O)c1ccc(Cl)cc1,·,-86.7*
COc1ccc(C#Cc2cnc3c(c2)C(=O)N([C@H](C)CO)C[C@H](C)[C@H](CN(C)S(C)(=O)=O)O3)cc1OC,4.6,-27.8

# High-throughput results deposited in PubChem by Broad Institute.
